Screens: PubChem, National Center for Advancing Translational Sciences (NCATS)
SARS PLpro yeast: qHTS of Yeast-based Assay for SARS-CoV PLP; S. cerevisiae expressing SARS-CoV PLpro, growth rescue; Potency, µM (series often up to 32.9 µM), hits mostly activators; 0.19% of 330,000 active; calls by dose curve; further: nearly all actives have a fitted effect of over 55% in size
Pf growth 48h: Primary qHTS for delayed death inhibitors of the malarial parasite plastid, 48 hour incubation. Potency, µM (titrated, usually from 28.7 µM), hits mostly inhibitors. 5.9% of 310,000 active. P. falciparum luciferase growth in erythrocytes, 48 h. AID 504832, 2011
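Erythrocytes infected with P. falciparum carrying an integrated firefly luciferase reporter (2% hematocrit, 0.1% parasitemia final) were exposed to compounds in RPMI 1640 with 0.5% Albumax at 37 C, 5% CO2. Growth inhibition was scored as reduced luminescence.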
Cycloheximide cs: Cycloheximide Counterscreen for Small Molecule Inhibitors of Shiga Toxin; max response, %; 12% of 300,000 active; AID 2314, 2010; cell reporter, cycloheximide protein synthesis inhibition counterscreen; in the data active means max response mostly above about 13%, no sharp cut-off; inactive means mostly below about 14%; further: read at 38.3 µM for the half of the compounds with a filed dose
NS1 inh: qHTS Assay for Inhibitors of Influenza NS1 Protein Function; Potency, µM (top dose mostly 46.1 µM); AID 2326, 2010; 0.4% of 270,000 active; calls by dose curve; further: actives are rising curves; nearly all actives have a fitted effect of over 50% in size
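Recovery from NS1-induced slow growth read by OD600 in budding yeast switched to galactose assay medium (pH 6.0, -URA) at 1:100 dilution. Compound 23 nl per well; the matching strain lacking NS1 serves as control.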
Pf growth 96h: Primary qHTS for delayed death inhibitors of the malarial parasite plastid, 96 hour incubation | P. falciparum luciferase reporter growth, 96 h | Potency, µM (doses to about 28.7 µM), usual class: inhibitors | 6.9% of 320,000 active
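P. falciparum expressing integrated firefly luciferase grown in erythrocytes (2% hematocrit, 0.05% parasitemia final) with compounds for 96 hours at 37 C, 5% CO2. Growth inhibition read as loss of luminescence after adding luciferase detection reagent.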
Shiga toxin inh: A qHTS for Small Molecule Inhibitors of Shiga Toxin; Vero cells, Shiga toxin protein synthesis inhibition reporter; inhibition, % at 38.7 µM; 9.2% of 290,000 active; AID 2315, 2010; in the data active means inhibition mostly above about 28%, no sharp cut-off; inactive means mostly below about 43%
A number is an active result; [ ] = another dose, or the depositor's remark. Most compounds without a hit are left out; they make up all but 21% or so of the library. Unless noted, the call rests on the fitted dose curve; in most records, active means well fitted inhibition curve with a large enough effect; inconclusive means small, poorly fitted or top-dose-only effect, or another doubt; inactive means no such curve, though single readings can be large or run the other way.

Screening COc1ccc(C2=N[C@H](c3ccccc3)CO2)cc1 returned Cycloheximide cs inactive and Shiga toxin inh active.
Screening CC(Oc1cc2oc(=O)c3c(c2cc1Cl)CCCC3)C(=O)NCCN1CCOCC1 (stereo not drawn) returned SARS PLpro yeast inactive, Pf growth 48h inactive, Cycloheximide cs inactive, NS1 inh inactive, Pf growth 96h inactive and Shiga toxin inh inactive.
`CCOc1ccc(C(=O)C(CCC(CN(C)C)C(=O)c2ccc(OCC)cc2)CN(C)C)cc1` (stereo not drawn) gave SARS PLpro yeast inactive, Pf growth 48h inconclusive, Cycloheximide cs inactive, NS1 inh inactive, Pf growth 96h inconclusive and Shiga toxin inh inactive.
`CC1=NN(C(N)=S)C(=O)C1N=Nc1cccc(C(=O)O)c1` (stereo not drawn) gave SARS PLpro yeast inactive, Pf growth 48h inactive, Cycloheximide cs inactive, NS1 inh inactive, Pf growth 96h inactive and Shiga toxin inh inactive.
COc1ccc(NC(=O)C(NC(=O)c2ccc(C)cc2)c2ccccc2)cc1 (stereo not drawn) was read as Pf growth 48h inconclusive, Cycloheximide cs 24.8, NS1 inh inactive, Pf growth 96h inconclusive and Shiga toxin inh 48.9.
`Cc1ccc(-c2ccc(/C=C(\C#N)C(N)=S)n2C)cc1` gave SARS PLpro yeast inactive, Pf growth 48h inactive, Cycloheximide cs 59, NS1 inh inactive, Pf growth 96h inconclusive and Shiga toxin inh 61.
Screening CCn1c(=O)c2sccc2n(Cc2cc(C(=O)OC)ccc2OC)c1=O returned SARS PLpro yeast inactive, Pf growth 48h inactive, Cycloheximide cs inactive, NS1 inh inactive, Pf growth 96h inactive and Shiga toxin inh inactive.
O=C(NCc1ccc(F)cc1)c1cccc2c1C(=O)c1ccc(Cl)cc1S2(=O)=O was read as SARS PLpro yeast inactive, Pf growth 48h inactive and Pf growth 96h inactive.
NC(=O)C1CCN(C2=C(NS(=O)(=O)c3ccccc3)C(=O)c3ccccc3C2=O)CC1 was read as SARS PLpro yeast inactive, Pf growth 48h inconclusive, Cycloheximide cs inactive, NS1 inh inactive, Pf growth 96h inconclusive and Shiga toxin inh inactive.
For Cc1nn(-c2ccccn2)c2c1C(c1c(F)cccc1Cl)C1=C(N2)c2ccccc2C1=O (stereo not drawn) the results were SARS PLpro yeast inactive, Pf growth 48h 10µM, Cycloheximide cs inactive, NS1 inh inactive, Pf growth 96h 9.3µM and Shiga toxin inh inactive.
`Nc1c(C(=O)NC2CC2)c2nc3ccccc3nc2n1-c1ccc2c(c1)OCO2` gave SARS PLpro yeast inactive, Pf growth 48h inactive, Cycloheximide cs inactive, NS1 inh inactive, Pf growth 96h inconclusive and Shiga toxin inh inactive.
CN(Cc1ccncn1)C(=O)C1CCC(=O)N(Cc2cccc(C(F)(F)F)c2)C1 (stereo not drawn) was read as SARS PLpro yeast inactive, Pf growth 48h inactive, Cycloheximide cs inactive, NS1 inh inactive, Pf growth 96h inactive and Shiga toxin inh inactive.
CC1(C)CC(=O)C2=C(C1)N(c1ccccc1)C(N)=C(C#N)C2c1cccnc1 (stereo not drawn) was read as SARS PLpro yeast inactive, Pf growth 48h inconclusive, Cycloheximide cs inactive, NS1 inh inactive, Pf growth 96h 13.1µM and Shiga toxin inh inactive.
For CCc1cc2c(=O)c(-c3ccc4c(c3)OCCO4)coc2cc1OS(C)(=O)=O the results were SARS PLpro yeast inactive, Pf growth 48h inactive, Cycloheximide cs 42.2, NS1 inh inactive, Pf growth 96h inactive and Shiga toxin inh 78.7.
C=CCN(C(=O)CNC(=O)c1ccco1)C(C(=O)NC1CCCCC1)c1cccnc1 (stereo not drawn) was read as SARS PLpro yeast inactive, Pf growth 48h inactive, Cycloheximide cs inactive, NS1 inh inactive, Pf growth 96h inactive and Shiga toxin inh inactive.
Screening Cn1ncc2cc(NC(=S)NC(=O)c3ccccc3)ccc21 returned SARS PLpro yeast inactive, Pf growth 48h inactive, Cycloheximide cs 43, NS1 inh inactive, Pf growth 96h inactive and Shiga toxin inh 86.
`CCOc1cc(CNc2ccccc2)cc(Br)c1OCC(=O)NC(C)(C)C` gave SARS PLpro yeast inactive, Pf growth 48h inconclusive, Cycloheximide cs inactive, NS1 inh inactive, Pf growth 96h 9.3µM and Shiga toxin inh inactive.
CC[C@@H](C)[C@H](CNC)NC[C@@H](Cc1cccc2ccccc12)NCCc1cccc(C(F)(F)F)c1 was read as SARS PLpro yeast inactive, Pf growth 48h inconclusive, Cycloheximide cs inactive, NS1 inh inactive, Pf growth 96h 7.4µM and Shiga toxin inh inactive.
COc1ccc(-c2csc3ncnc(N4CCN(Cc5ccccc5)CC4)c23)cc1 was read as SARS PLpro yeast inactive, Pf growth 48h inconclusive, Cycloheximide cs inactive, NS1 inh inactive, Pf growth 96h 6.6µM and Shiga toxin inh inactive.
For CC(=O)c1cccc(CN(C)CC2CCCN(CCc3ccccc3C)C2)c1 (stereo not drawn) the results were SARS PLpro yeast inactive, Pf growth 48h inconclusive, Cycloheximide cs inactive, NS1 inh inactive, Pf growth 96h inactive and Shiga toxin inh inactive.
CCCOc1ccc(N2C(=O)CC(N(CCOC34CC5CC(CC(C5)C3)C4)C(C)=O)C2=O)cc1 (stereo not drawn) was read as SARS PLpro yeast inactive, Pf growth 48h inactive, Cycloheximide cs inactive, Pf growth 96h 5.2µM and Shiga toxin inh inactive.
Screening Cc1c(C(=O)Nc2ccc(Br)cc2)cnn1C returned SARS PLpro yeast inactive, Pf growth 48h inactive, Cycloheximide cs 78, NS1 inh inactive, Pf growth 96h inactive and Shiga toxin inh 130.
Screening CS(=O)(=O)c1ccc(Cl)c(NC(=O)C2CCN(S(=O)(=O)c3cccs3)CC2)c1 returned SARS PLpro yeast inactive, Pf growth 48h inconclusive and Pf growth 96h inconclusive.
CN1CCN(CC#CCOc2ccc(Cl)cc2)CC1 was read as SARS PLpro yeast inactive, Pf growth 48h inactive, Cycloheximide cs 20.8, NS1 inh inactive and Pf growth 96h inactive.
Screening CCc1ccc2c(c1)C1(NN=C(c3cccc4ccccc34)S1)C(=O)N2 (stereo not drawn) returned SARS PLpro yeast inactive, Pf growth 48h 2.9µM, Cycloheximide cs inactive, NS1 inh inconclusive, Pf growth 96h inactive and Shiga toxin inh 48.
`CSc1ncccc1C(=O)Nc1ccc(OC(F)(F)F)cc1` gave SARS PLpro yeast inactive, Pf growth 48h inactive, Cycloheximide cs 13.0, Pf growth 96h inactive and Shiga toxin inh inactive.
Screening CC1(C)CC(=O)C2=C(C1)N=C1c3ccccc3C(=O)C1C2c1ccc(Cl)cc1 (stereo not drawn) returned SARS PLpro yeast inactive, Pf growth 48h inconclusive, Cycloheximide cs inactive, NS1 inh inactive, Pf growth 96h inconclusive and Shiga toxin inh inactive.
For Cc1ccccc1OCC(=O)Nc1nnc(C2CCCCC2)s1 the results were SARS PLpro yeast inactive, Pf growth 48h inactive, Cycloheximide cs inactive, NS1 inh inactive, Pf growth 96h inactive and Shiga toxin inh inactive.
Screening O=C(Nc1ccc2snnc2c1)N1CCCCC1 returned SARS PLpro yeast inactive, Pf growth 48h inactive, Cycloheximide cs 19, NS1 inh inactive, Pf growth 96h inactive and Shiga toxin inh inactive.
For O=C(Nc1nc2cc3c(cc2s1)OCO3)c1cccc(N2C(=O)CCC2=O)c1 the results were SARS PLpro yeast inactive, Pf growth 48h inactive, Cycloheximide cs 25, NS1 inh inactive, Pf growth 96h inactive and Shiga toxin inh 50.
Screening CC[C@]1(C(=O)OC)[C@H]2C(=O)N(C)C(=O)[C@H]2[C@H]2CN=C(SCc3ccc(C)cc3)N21 returned SARS PLpro yeast inactive.
